Measured values taken from PubChem BioAssay AID1159580 (chemical genetic matrix, 2015).
Where “and” joins values, the source holds several entries; their conditions need not be identical. Equal values may be shown once. The campaign covered roughly 5,500 compounds. About 2,000 (36%) were called active. About 18% were inconclusive and are not listed. Rule as the data show it: active = normalized growth mostly below about 0.91 (no sharp cut-off); inconclusive = no clear call, values can overlap the other calls; inactive = mostly above about 0.92. The list shows a part of the results.

Assay: chemical genetic growth profiling, strain panel (AID 1159580);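 also: tested at 20 µM; growth read once vehicle control cultures reached saturation at 30 °C; 1 = growth at the plate median or of vehicle wells; lower values mean less growth of the strain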
Settings: S. cerevisiae deletion strains, growth OD

Measured: normalized growth

CCN(CC)CCOC(=O)C1(C2CCCCC2)CCCCC1
inactive: locus YAL021C, strain ccr4, stronger effect = lower value 0.925 | locus YAL026C, strain drs2, stronger effect = lower value 0.97 | locus YAL030W, strain snc1, stronger effect = lower value 0.985 | locus YAL040C, strain CLN3, stronger effect = lower value 1.01 | locus YBL061C, strain skt5, stronger effect = lower value 0.99 | locus YBR009C, strain hhf1, stronger effect = lower value 0.97 | locus YBR021W, strain FUR4, stronger effect = lower value 0.862 | locus YBR023C, strain chs3, stronger effect = lower value 0.972 | locus YBR171W, strain sec66, stronger effect = lower value 0.987 | locus YBR229C, strain ROT2, stronger effect = lower value 1.01 | locus YBR231C, strain swc5, stronger effect = lower value 0.998 | locus YBR279W, strain paf1, stronger effect = lower value 0.973 | locus YCL011C, strain gbp2, stronger effect = lower value 0.928 | locus YCL016C, strain dcc1, stronger effect = lower value 0.95 | locus YCL029C, strain bik1, stronger effect = lower value 0.99 | locus YCL061C, strain MRC1 (second series), stronger effect = lower value 0.998 | locus YCL069W, strain vba3, stronger effect = lower value 0.996 | locus YCR088W, strain abp1, stronger effect = lower value 0.988 | locus YDL005C, strain med2, stronger effect = lower value 0.985 | locus YDL035C, strain GPR1, stronger effect = lower value 1.02 | locus YDL040C, strain nat1, stronger effect = lower value 0.99 | locus YDL074C, strain BRE1, stronger effect = lower value 0.965 | locus YDL101C, strain DUN1, stronger effect = lower value 0.998 | locus YDL134C, strain PPH21, stronger effect = lower value 1.02 | locus YDL185W, strain tfp1, stronger effect = lower value 1 | locus YDL192W, strain arf1, stronger effect = lower value 0.985 | locus YDR001C, strain nth1, stronger effect = lower value 0.979 | locus YDR069C, strain doa4, stronger effect = lower value 0.983 | locus YDR101C, strain arx1, stronger effect = lower value 0.995 | locus YDR137W, strain rgp1, stronger effect = lower value 1.08 | locus YDR150W, strain NUM1, stronger effect = lower value 1.01 and 0.995 | locus YDR159W, strain sac3, stronger effect = lower value 0.945 | locus YDR162C, strain NBP2, stronger effect = lower value 1.01 | locus YDR195W, strain ref2 0.994 | locus YDR297W, strain sur2, stronger effect = lower value 0.99 | locus YDR318W, strain mcm21, stronger effect = lower value 0.972 | locus YDR334W, strain swr1, stronger effect = lower value 0.98 | locus YDR335W, strain msn5, stronger effect = lower value 0.981 | locus YDR363W, strain ESC2, stronger effect = lower value 0.971 | locus YDR388W, stronger effect = lower value 0.982 | locus YDR392W, strain spt3, stronger effect = lower value 0.875 | locus YDR502C, strain sam2, stronger effect = lower value 0.956 | locus YEL003W, strain gim4, stronger effect = lower value 0.987 | locus YEL037C, strain rad23, stronger effect = lower value 0.983 | locus YEL061C, strain CIN8 (second series), stronger effect = lower value 0.978 | locus YEL061C, strain CIN8, stronger effect = lower value 1 | locus YER002W, strain NOP16, stronger effect = lower value 1.02 | locus YER015W, strain faa2, stronger effect = lower value 0.944 | locus YER016W, strain bim1, stronger effect = lower value 0.969 | locus YER110C, stronger effect = lower value 0.988 | locus YER111C, strain swi4, stronger effect = lower value 0.993 | locus YER155C, strain BEM2 (second series), stronger effect = lower value 0.976 | locus YER155C, strain BEM2, stronger effect = lower value 1.01 | locus YER167W, strain BCK2, stronger effect = lower value 1.01 | locus YFR010W, strain ubp6, stronger effect = lower value 0.972 | locus YGL078C, strain dbp3, stronger effect = lower value 0.983 | locus YGL086W, strain mad1, stronger effect = lower value 0.971 | locus YGL167C, strain pmr1, stronger effect = lower value 0.985 | locus YGL173C, strain kem1, stronger effect = lower value 1 | locus YGL227W, strain vid30, stronger effect = lower value 0.974 | locus YGL240W, strain doc1, stronger effect = lower value 0.984 | locus YGL248W, strain PDE1, stronger effect = lower value 0.991 | locus YGL253W, strain hxk2, stronger effect = lower value 0.985 | locus YGR078C, strain PAC10, stronger effect = lower value 0.972 and 1.05 | locus YGR135W, strain pre9, stronger effect = lower value 0.921 | locus YGR252W, strain gcn5, stronger effect = lower value 0.889 | locus YHR013C, strain ard1, stronger effect = lower value 0.944 | locus YHR027C, strain rpn1, stronger effect = lower value 0.968 | locus YHR030C, strain SLT2, stronger effect = lower value 1 and 1.05 | locus YHR079C, strain IRE1 (second series), stronger effect = lower value 0.982 | locus YHR079C, strain IRE1, stronger effect = lower value 1.02 | locus YHR094C, strain hxt1, stronger effect = lower value 0.992 | locus YHR129C, strain ARP1, stronger effect = lower value 1 | locus YHR142W, strain chs7, stronger effect = lower value 0.987 | locus YHR200W, strain rpn10, stronger effect = lower value 0.986 | locus YIL066C, strain RNR3, stronger effect = lower value 1.01 | locus YIL073C, strain SPO22, stronger effect = lower value 0.997 | locus YIL125W, strain kgd1, stronger effect = lower value 0.99 | locus YIR030C, strain dcg1, stronger effect = lower value 0.997 | locus YJL092W, strain hpr5, stronger effect = lower value 0.969 | locus YJL095W, strain BCK1 (second series), stronger effect = lower value 0.978 | locus YJL095W, strain BCK1, stronger effect = lower value 0.929 and 1.04 | locus YJL115W, strain asf1, stronger effect = lower value 0.983 | locus YJL129C, strain trk1, stronger effect = lower value 0.98 | locus YJL134W, strain LCB3, stronger effect = lower value 1.01 | locus YJL154C, strain vps35, stronger effect = lower value 0.982 | locus YJL164C, strain tpk1, stronger effect = lower value 0.951 | locus YJL166W, strain qcr8, stronger effect = lower value 1 | locus YJL168C, strain set2, stronger effect = lower value 0.981 | locus YJL187C, strain SWE1 (second series), stronger effect = lower value 0.974 | locus YJR043C, strain POL32, stronger effect = lower value 1.06 | locus YJR066W, strain TOR1, stronger effect = lower value 0.951 | locus YJR075W, strain HOC1, stronger effect = lower value 0.952 and 0.974 | locus YKL009W, strain mrt4, stronger effect = lower value 0.971 | locus YKL068W, stronger effect = lower value 0.992 | locus YKL085W, strain MDH1 (second series), stronger effect = lower value 0.963 | locus YKL085W, strain MDH1, stronger effect = lower value 0.963 | locus YKL160W, strain elf1, stronger effect = lower value 1.01 | locus YKR001C, strain vps1, stronger effect = lower value 1 | locus YKR026C, strain gcn3, stronger effect = lower value 0.982 | locus YKR091W, strain srl3, stronger effect = lower value 0.978 | locus YLL001W, strain dnm1, stronger effect = lower value 0.998 | locus YLL026W, stronger effect = lower value 0.997 | locus YLL041C, strain sdh2, stronger effect = lower value 0.987 | locus YLR027C, strain aat2, stronger effect = lower value 0.994 | locus YLR039C, strain RIC1, stronger effect = lower value 1.3 | locus YLR058C, strain SHM2, stronger effect = lower value 0.985 | locus YLR102C, strain apc9, stronger effect = lower value 0.987 | locus YLR113W, strain HOG1, stronger effect = lower value 1.05 | locus YLR221C, strain rsa3, stronger effect = lower value 0.952 | locus YLR258W, strain gsy2, stronger effect = lower value 0.955 | locus YLR262C, strain YPT6 (second series), stronger effect = lower value 1.04 | locus YLR262C, strain YPT6, stronger effect = lower value 1.25 | locus YLR268W, strain sec22, stronger effect = lower value 0.965 | locus YLR320W, strain mms22, stronger effect = lower value 0.93 | locus YLR330W, strain CHS5, stronger effect = lower value 0.999 | locus YLR342W, strain FKS1 (second series), stronger effect = lower value 0.905 | locus YLR342W, strain FKS1, stronger effect = lower value 0.983 | locus YLR357W, strain rsc2, stronger effect = lower value 0.965 | locus YLR370C, strain arc18, stronger effect = lower value 0.979 | locus YLR371W, strain rom2, stronger effect = lower value 0.973 | locus YLR384C, strain iki3, stronger effect = lower value 0.993 | locus YLR418C, strain cdc73, stronger effect = lower value 0.847 | locus YML016C, strain PPZ1, stronger effect = lower value 0.997 | locus YML032C, strain rad52, stronger effect = lower value 0.966 | locus YML120C, strain ndi1, stronger effect = lower value 0.985 | locus YML124C, strain tub3, stronger effect = lower value 0.984 | locus YMR058W, strain fet3, stronger effect = lower value 0.983 | locus YMR078C, strain ctf18, stronger effect = lower value 0.978 | locus YMR125W, strain sto1, stronger effect = lower value 0.946 | locus YMR129W, stronger effect = lower value 0.972 | locus YMR205C, strain PFK2, stronger effect = lower value 0.985 | locus YMR223W, strain ubp8, stronger effect = lower value 0.932 | locus YMR231W, strain pep5, stronger effect = lower value 0.985 | locus YMR263W, strain SAP30, stronger effect = lower value 0.984 and 1 | locus YMR307W, strain GAS1, stronger effect = lower value 1.23 and 1.02 | locus YNL067W, strain RPL9B, stronger effect = lower value 0.979 | locus YNL071W, strain lat1, stronger effect = lower value 0.951 | locus YNL128W, strain TEP1, stronger effect = lower value 1.02 | locus YNL153C, strain GIM3, stronger effect = lower value 0.966 and 0.991 | locus YNL175C, strain NOP13, stronger effect = lower value 1.02 | locus YNL183C, strain NPR1, stronger effect = lower value 0.995 | locus YNL197C, strain WHI3, stronger effect = lower value 1.06 | locus YNL209W, strain ssb2, stronger effect = lower value 0.947 | locus YNL224C, strain SQS1, stronger effect = lower value 1.01 | locus YNL233W, strain BNI4, stronger effect = lower value 0.962 | locus YNL248C, strain rpa49, stronger effect = lower value 0.948 | locus YNL250W, strain rad50, stronger effect = lower value 0.979 | locus YNL271C, strain bni1, stronger effect = lower value 0.973 | locus YNL298W, strain CLA4, stronger effect = lower value 1 | locus YNL307C, strain MCK1, stronger effect = lower value 0.968 | locus YNL322C, strain KRE1 (second series), stronger effect = lower value 0.979 | locus YNR049C, strain mso1, stronger effect = lower value 0.979 | locus YNR052C, strain pop2, stronger effect = lower value 0.961 | locus YOL012C, strain htz1 0.807 | locus YOL147C, strain pex11, stronger effect = lower value 0.99 | locus YOR001W, strain rrp6, stronger effect = lower value 1.01 | locus YOR061W, strain CKA2, stronger effect = lower value 1 | locus YOR069W, strain VPS5, stronger effect = lower value 0.994 | locus YOR070C, strain gyp1, stronger effect = lower value 0.968 | locus YOR080W, strain dia2, stronger effect = lower value 0.982 | locus YOR083W, strain WHI5 (second series), stronger effect = lower value 1.02 | locus YOR083W, strain WHI5, stronger effect = lower value 0.965 | locus YOR106W, strain vam3, stronger effect = lower value 1 | locus YOR136W, strain idh2, stronger effect = lower value 0.998 | locus YOR144C, strain elg1, stronger effect = lower value 0.997 | locus YOR184W, strain ser1, stronger effect = lower value 0.992 | locus YOR231W, strain MKK1, stronger effect = lower value 1.04 | locus YOR265W, strain rbl2, stronger effect = lower value 0.991 | locus YOR270C, strain vph1, stronger effect = lower value 0.85 | locus YOR290C, strain snf2, stronger effect = lower value 0.939 | locus YOR316C, strain cot1, stronger effect = lower value 0.992 | locus YPL051W, strain arl3, stronger effect = lower value 0.984 | locus YPL055C, strain LGE1, stronger effect = lower value 0.986 | locus YPL078C, strain atp4, stronger effect = lower value 1.01 | locus YPL106C, strain sse1, stronger effect = lower value 0.939 | locus YPL240C, strain hsp82, stronger effect = lower value 0.984 | locus YPL241C, strain CIN2, stronger effect = lower value 0.998 | locus YPL256C, strain CLN2, stronger effect = lower value 1.05 | locus YPR119W, strain clb2, stronger effect = lower value 0.99 | locus YPR141C, strain kar3, stronger effect = lower value 0.993 | locus YPR163C, strain tif3, stronger effect = lower value 0.988 | locus YPR167C, strain met16, stronger effect = lower value 0.983 | strain wtn01, stronger effect = lower value 0.957
active: locus YAL013W, strain DEP1, stronger effect = lower value 0.892
